Source: ChEMBL document CHEMBL4513216, “Probing the Open Global Health Chemical Diversity Library for Multistage-Active Starting Points for Next-Generation Antimalarials” (ACS Infect Dis, 2020)
Out of some 69,000 compounds screened, about 8,600 (12%) showed an effect of 50% or more. The sample holds strong results, similar compounds and a random draw of the others, so the mix is not that of the screen.

Tested on: Plasmodium berghei
Assay: Screen against P. berghei liver stage (PbLuc), transformed with Luciferase, at 10uM
Type: functional, HepG2
Details: tested at 10 uM

Structure (SMILES) | INHIBITION
CC(C)(C)C(=O)NCCc1cc2nc(-c3ccncc3)ccn2n1 | 24.44%
O=C(Cn1cnc2ccsc2c1=O)NCCCc1nnc2ccccn12 | 34.3%
COc1cc(C(=O)NS(=O)(=O)c2cncc(Br)c2)cc(Cl)c1OC | 5.23%
COc1ccc(CC(=O)N2CCN(C)c3ncccc3C2)cc1 | 8.44%
Cc1cnn(C2CN(CC(O)c3ccc4c(c3)OCCO4)C2)c1 (stereo unspecified) | 23.2%
CCn1ncc(-c2cc(C(F)(F)F)nc(N3CCC(N)CC3)n2)c1C | -1.84%
CCn1cc(CN2CCCN(C(=O)c3cccc(C#N)c3)CC2)cn1 | -73.1%
CC(NC(=O)N1CCSC(C)(C)C1)c1noc(-c2ccccc2)n1 (stereo unspecified) | 38.3%
O=S(=O)(C1CC1)N1CCO[C@H]2[C@H](OCCN3CCCC3)CC[C@@H]21 | -9.67%
COc1cccc(OC)c1CN1CC(=O)N(c2ccc(C)cc2)CC1C (stereo unspecified) | 76.8%
Cc1cc(Cc2ccc(F)cc2)cc(C2CCCNC2)n1 (stereo unspecified) | 32.3%
CC1CCN(c2nccn3c(=O)[nH]nc23)CC1 | 16.8%
COc1cc(N(C)Cc2cc(C(C)(C)C)n[nH]2)ncn1 | -45%
c1ccc2oc(N3CCCCC3Cn3cncn3)nc2c1 (stereo unspecified) | 55.5%
COCCOCC(=O)N1C[C@@H]2CC[C@H](Oc3ccccc3F)[C@@H]2C1 | 15.9%
COc1ccc(OC)c(C2SCC(=O)Nc3n[nH]cc32)c1 (stereo unspecified) | 70.6%
Cc1nc(-c2ccsc2)ccc1C(=O)NCCC(=O)N1CCCC1 | 49.6%
Cn1nnc2c1C(COCc1cccnc1)CN(Cc1ccoc1)C2 (stereo unspecified) | 29.4%
O=C(c1cc[nH]n1)N1CC[C@@H]2CN(Cc3cccnc3)S(=O)(=O)[C@@H]2CC1 | 76.4%
CCc1nc(CN(C(C)=O)C2CCN(CC3CCOCC3)C2)no1 (stereo unspecified) | 17.4%
O=C(N1CCCC1)N1CCOCC2(CCN(Cc3cccs3)C2)C1 (stereo unspecified) | 66.8%
CC(C)=CCN1C(=O)[C@@H]2CC[C@H]1CN(c1ncccc1F)C2 | 12.7%

Structure (SMILES) | INHIBITION
CC(C)c1nnc2n1CCN(CC(=O)N1CCc3sccc3C1)C2 | -12.915%
Cc1nc(CN2CCCC(c3cnccn3)C2)cs1 (stereo unspecified) | 17.8%
CC(C)c1nc(CNc2ccc(N3CCC(CO)CC3)cn2)cs1 | 13%
Cc1cc(C)n(NC(=O)c2ccccc2C)c(=O)c1 | -46.4%
Cc1cc(C)n(CCCN(CCN2CCOCC2)Cc2ccco2)n1 | 7.6%
CC(O)CNCc1ccccc1C(F)(F)F (stereo unspecified) | 37.7%
NC(=O)CC1CCN(C(=O)NCc2ccccc2-n2cccn2)CC1 | 56.3%
Cc1cnc(CN(C)C2CCN(Cc3nccn3C)C2)o1 (stereo unspecified) | 13.3%
CCOc1ccccc1CCn1cc2[nH]cccc-2c1=O | 41.5%
Cc1occc1CNC(=O)NCCN(C)C1CCCC1 | 16.8%
COCc1noc(-c2ccc(N3CCCCC3CCCO)nc2)n1 (stereo unspecified) | 35.8%
CCCc1cc(C(=O)N[C@@H]2CCC[C@@H](N3CCCC3)[C@@H]2O)no1 | 13.7%
COCCN(Cc1nccs1)c1nc2c(s1)c(C)nn2C | 22%
CCc1ncncc1C(=O)NC1CCc2nc(C)cn2C1 (stereo unspecified) | -53.5%
Cc1cccc(COc2ccc(C(C)NS(N)(=O)=O)cc2)c1 (stereo unspecified) | 9.16%
CCOc1cc(F)ccc1NC1CCN(CC(F)(F)F)C1=O (stereo unspecified) | -6.51%
CCN1CCC(CC(=O)N(C)CC(=O)c2ccc(O)cc2)CC1 | 55%
CN1N=C(C(=O)N2CCCC(n3ccnc3)C2)CCC1=O (stereo unspecified) | 21.6%
Cc1cc(CN2CCN(C(=O)NCc3ccc(C)s3)CC2)no1 | 18.6%
c1ccc(COC[C@H]2CCC[C@@]23CNCCO3)nc1 | 62.9%
CCc1nnsc1C(=O)NCc1nnc2n1CCC2 | 60%
N#Cc1ccc(N2CCCN(c3nccs3)CC2)nc1 | -28.2%

Structure (SMILES) | INHIBITION
O=C1NCCN1C1CCCN(Cc2coc(-c3cccs3)n2)C1 (stereo unspecified) | 33.3%
CC(C)c1nn(C)c(N2CCOCC2)c1CNC(C)c1ccco1 (stereo unspecified) | 4.52%
COCC1c2nnn(CC3CC3)c2CCN1C(=O)c1sccc1C (stereo unspecified) | 72.3%
Cc1noc2nc(C3CCN(Cc4ccncc4)CC3)cc(C(F)F)c12 | 44.9%
CCc1nccn1CC(=O)N1CCN(C2CCc3ccccc3C2)CC1 (stereo unspecified) | 57.9%
CC(C)Cc1cc(C(=O)N2CCC(Cc3cnn(C)c3)C2)cc(O)n1 (stereo unspecified) | 26.6%
Cc1cccc(CN2C(=O)CCC23CCN(c2ccccn2)CC3)n1 | -11%
CCc1nc(CN2CCCN(C(=O)COC)CC2)cs1 | -61.4%
O=C(c1ccc(F)cc1Cl)N1CCn2c(nnc2C(F)(F)F)C1 | 68.8%
O=C1[C@@H]2CC[C@@H](CN(C3CSCCSC3)C2)N1Cc1cscn1 | -14.9%
O=C(c1ccoc1)N1CCC2(CC1)COC(COCc1ccccn1)C2 (stereo unspecified) | 23.8%
CN(C)c1cccc(C(=O)N2CCC(c3n[nH]c(C4CC4)n3)CC2)c1 | 13.3%
COCC1CN(CC2CC2)Cc2nn(C)cc21 (stereo unspecified) | 55.7%
O=C1NCC2(CCN(C(=O)c3ccc4c(c3)CCCO4)CC2)O1 | 70.4%
CC(C)(C)c1cc(CNC(=O)c2cc(COc3ccccc3)[nH]n2)[nH]n1 | -47%
CN(C)CCOCC1CN(C(=O)c2ccnnc2)Cc2ccnn2C1 (stereo unspecified) | 39.8%
O=C(NC[C@]12COC[C@H]1CN(CC1CCOCC1)C2)c1ccco1 | 3.11%
Cn1cccc1CCC(=O)N1CCC2(CC1)c1ccccc1CC2O (stereo unspecified) | 60.1%
CC(C)(C)C(=O)N1C[C@H](c2ccsc2)[C@H]2CN(Cc3cccs3)CC[C@H]21 | 54.6%
O=C1C(Nc2ncccn2)CCN1c1ccccc1OC(F)F (stereo unspecified) | -10.7%
CC(C)c1cnc(CN(C)C2CCN(CCCc3cnn(C)c3)C2)o1 (stereo unspecified) | -7.31%
O=C(c1cc[nH]n1)N1CCc2cc(Br)sc2C1 | 24.2%

Structure (SMILES) | INHIBITION
CSc1ccc(C(=O)C2CCCN(C(=O)CCn3cncn3)C2)cc1 (stereo unspecified) | 22.2%
O=C(N[C@H]1CCCC[C@@H]1O)c1ccc2nc(-c3ccccc3)[nH]c2c1 | -85.3%
COCCN1CCC(CNC(=O)C2(c3cc(C)cc(C)c3)CC2)CC1 | 26.5%
O=c1[nH]nc(-c2cccs2)c2sc(N3CCOCC3)nc12 | -29.5%
Cn1nc(C2CN(C(=O)c3ccncc3)C2)c2nccnc21 | 22%
O=C(c1cccnc1)N1CC(S(=O)(=O)c2ccc(Cl)cc2)C1 | 29.7%
CC(=O)N1CCCC(c2ccc(N3CCOCC3)cn2)C1 (stereo unspecified) | -4.51%
COCCN1CCN(CCS(=O)(=O)c2cccc(OC)c2)CC1 | 92.8%
Cc1ccc(C(NC(=O)CN2CCc3c(ncn3C)C2)C2CC2)cc1 (stereo unspecified) | 6.99%
O=C1CC[C@H]2[C@H](CCN2c2ncc(F)cn2)N1c1cccnc1 | 0.542%
O=c1c2c[nH]c(N3CCCC3)nc-2cn1C1CCS(=O)(=O)C1 (stereo unspecified) | 42.1%
Cc1ccc2c(c1)C1(CCN(C(N)=O)CC1)CN2CC1CC1 | 44.8%
CCc1csc(CNCC(=O)Nc2ccc(Cl)c(C)c2)n1 | 49%
Cc1ccc(-c2nnc([C@H]3CCN(C4CCC4)C3)o2)cc1 | 4.07%
COc1ccc(Cn2nnnc2SCC2CCCN(C)C2)cc1 (stereo unspecified) | 40.5%
N#Cc1c(Cl)nsc1NCc1ccc(N2CCC(CO)CC2)cc1 | 30.9%
COc1c(C2CCCN2C(=O)c2sc(C)nc2C)c(C)nn1C (stereo unspecified) | 8.64%
Cc1cccc(CN2Cc3nccn3CC(CN3CCOCC3)C2)c1 (stereo unspecified) | 43.9%
CC(C)CC(=O)NCCCc1cc(N)n(-c2ccccc2)n1 | 16.6%
CCOCC(=O)NCCc1nc(C)cc(C(F)(F)F)n1 | 20.4%
Cc1ccc(NC(=O)CN(C)C(=O)c2ccc(-n3cccc3)nc2)nc1 | 68.9%
CC(C)OCC(=O)Nc1ccc(Oc2ccc3c(c2)OCO3)nc1 | 29.9%

Structure (SMILES) | INHIBITION
COCC1CN(S(=O)(=O)c2cccc(F)c2)Cc2nccn2C1 (stereo unspecified) | 41.2%
CN(Cc1ccccc1CNC(=O)C1CNC(=O)N1)C1CCCCC1 (stereo unspecified) | 57.7%
CCN1CCC(NC(=O)NCC(O)c2ccc(Cl)c(F)c2)CC1 (stereo unspecified) | 43.1%
CCCC(O)CN1CCC(=O)N(CC2CC2)Cc2cc3c(cc21)OCO3 (stereo unspecified) | 10.9%
Cc1cc(=O)c(C(=O)N2CCC(C(O)Cc3ccccc3)CC2)c(C)[nH]1 (stereo unspecified) | 35.8%
CN(Cc1cccnc1)C(=O)NC1CCN(Cc2ccccn2)CC1 | 16.8%
Cc1nc(NC2CCCCC2)cc(C2CCCNC2)n1 (stereo unspecified) | 28.3%
Cn1ccnc1CN(CCCO)C1CCCc2ccccc21 (stereo unspecified) | -26.8%
O=S(=O)(C1CC1)N1C[C@@H]2CN(Cc3ccoc3)CCO[C@@H]2C1 | -64.1%
CC(C)[C@@H]1CN(C(=O)c2ccsc2)C[C@H]1C(=O)O | 30.9%
CC(C)(C)c1n[nH]cc1CNCC1CCN(C2CC2)C1 (stereo unspecified) | 26.3%
CNC(=O)[C@H]1C[C@@H]2CN(S(=O)(=O)Cc3ccccc3)C[C@@H]2N1C | -15.7%
Cc1nn(C)c2nc(N(CCN(C)C)C3CCCC3)sc12 | 53%
O=C(NCC1(O)CCOCC1)c1ccn(-c2ccccc2F)n1 | -14.9%
CCS(=O)(=O)N1C[C@H]2CN(c3cnn(C)c3)C(=O)[C@H]2C1 | 60%
Cc1ccc(NC(=O)[C@@H]2C[C@H](C(=O)O)CN(Cc3sccc3C)C2)cn1 | 29.4%
Cc1ccc(NC2CCN(C(=O)COc3cccnc3)CC2)nn1 | 44.6%
Cn1ncc(C2CC(=O)NCc3nc4ccccn4c32)c1C1CC1 (stereo unspecified) | 17.6%
